PubChem BioAssay (NCATS)
Where “and” joins values, the source holds several entries; their conditions need not be identical. Equal entries are not always repeated. Inconclusive results are not listed. This is one part of the list. Calls of active or inactive are those of the source. Unless noted, calls follow the shape of the dose curve; as a rule, active = well fitted curve in the direction sought with a large enough effect; inconclusive = small, poorly fitted or top-dose-only effect, or another doubt; inactive = no such curve, though single readings can be large; an effect the other way counts as inactive or inconclusive.

Columns and labels:
[1] = Cytometric Cell-Based qHTS for Inhibitors of the mTORC1 Signaling Pathway in MEF (Tsc2-/-, p53-/-) Cells (AID 2660);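 also: Tsc2 and p53 null MEFs carrying empty vector with compound for 24 h; percent of cells above a phospho-rpS6 to PI ratio cutoff in each well; series mostly up to about 38 µM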
How it was run: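 Immunofluorescence qHTS of rpS6 Ser235/236 phosphorylation: MEFs (Tsc2-/-, p53-/-) treated 24 h, 37 C, in DMEM + 10% FBS. Alexa-488 signal normalized to PI count, referenced to rapamycin (7.5 nM) and DMSO; PI cell number recorded for viability.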

[2] = High Content Imaging Cell-Based qHTS for Inhibitors of the mTORC1 Signaling Pathway in MEF (Tsc2-/-, p53-/-) Cells (AID 2666);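 also: percent of cells scored positive for phospho-rpS6 Ser235/236 immunostaining by imaging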
How it was run: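 MEF Tsc2-/- p53-/- (empty vector), DMEM/10% FBS; cpd 24 h 37 °C; PFA fix, Alexa-488 p-rpS6 S235/236 Ab, Hoechst; imaged; rapamycin-defined inhibition; % positive cells/well.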

[3] = High Content Imaging Cell-Based qHTS for Inhibitors of the mTORC1 Signaling Pathway in MEF Cells (AID 2667); also: potency is read from the fitted curve at half-maximal effect
How it was run: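 Read-out is the share of phospho-rpS6-positive cells per well, from Hoechst-normalized Alexa-488 Ser235/236 staining imaged on IN Cell. Cells: WT Tsc2-expressing Tsc2-/-, p53-/- MEFs exposed to compound for 24 hrs.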

[4] = Cytometry Cell-Based qHTS for Inhibitors of the mTORC1 Signaling Pathway in MEF cells (AID 2668);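 also: Tsc2-/- p53-/- mouse embryonic fibroblasts stably re-expressing wild-type Tsc2; percent cells positive for phospho-rpS6 Ser235/236 relative to propidium iodide stain; series mostly up to about 38 µM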
How it was run: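 Pathway inhibition in WT Tsc2-rescued Tsc2-/-, p53-/- MEFs is measured as the Alexa-488 phospho-rpS6 to propidium iodide intensity ratio after 24 hrs of compound at 37 degree Celsius. PI-stained cell number gives viability.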

[5] = Validation screen for inhibitors of Lassa infection (AID 463096; calls by dose curve; also: potency is read from the fitted curve at half-maximal effect)
[6] = Validation screen for small molecules that induce DNA re-replication in MCF 10A normal breast cells (AID 463097); also: nearly all actives have a fitted effect of over 60% in size; also: potency is read from the fitted curve at half-maximal effect
How it was run: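 DNA re-replication was detected as a rise in nuclei with elevated Hoechst fluorescence after a 48 hr compound exposure of MCF 10A cells at 37 C.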

[7] = molecular target: Ubiquitin carboxyl-terminal hydrolase 2 (Homo sapiens) (UniProt O75604); test: qHTS Validation Assay for Inhibitors of Ubiquitin-specific Protease USP2a Using CHOP2 as the Reporter (AID 463106); also: potency is read from the fitted curve at half-maximal effect
Ubiquitin carboxyl-terminal hydrolase 2 (Homo sapiens), sequence (O75604 whole entry, looked up): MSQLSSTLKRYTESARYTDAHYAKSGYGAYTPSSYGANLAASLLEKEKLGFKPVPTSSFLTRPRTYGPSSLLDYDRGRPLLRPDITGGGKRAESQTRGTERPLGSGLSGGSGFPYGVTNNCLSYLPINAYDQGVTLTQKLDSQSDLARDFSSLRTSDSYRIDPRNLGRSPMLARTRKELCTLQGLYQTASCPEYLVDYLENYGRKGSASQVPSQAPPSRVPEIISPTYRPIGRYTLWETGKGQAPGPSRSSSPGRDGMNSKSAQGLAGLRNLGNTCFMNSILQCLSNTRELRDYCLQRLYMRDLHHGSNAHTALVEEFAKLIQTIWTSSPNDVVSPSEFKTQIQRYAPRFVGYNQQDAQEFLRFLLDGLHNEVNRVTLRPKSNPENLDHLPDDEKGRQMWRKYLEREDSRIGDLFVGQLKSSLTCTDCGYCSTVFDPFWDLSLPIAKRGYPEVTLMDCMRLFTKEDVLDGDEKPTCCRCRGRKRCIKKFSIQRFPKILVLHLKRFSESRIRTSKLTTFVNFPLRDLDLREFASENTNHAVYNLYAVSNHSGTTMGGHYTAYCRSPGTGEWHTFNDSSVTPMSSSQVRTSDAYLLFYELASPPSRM
How it was run: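 Fluorescence read-out at Ex 485nm/Em 531nm after 60min RT, following addition of 25nM Ub-CHOP2 plus 25nM reporter substrate to USP2 core (10nM) pretreated 30min with compound. Data normalized to NEM full inhibition; concentration-response curves fitted.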

[8] = molecular target: DNA polymerase III PolC-type (Bacillus subtilis (strain 168)) (UniProt P13267); test: qHTS Validation Assay for the Inhibitors of DNA Replication in Gram-Positive Bacteria (AID 485295); also: potency is read from the fitted curve at half-maximal effect
DNA polymerase III PolC-type (Bacillus subtilis (strain 168)), sequence (P13267 whole entry, looked up): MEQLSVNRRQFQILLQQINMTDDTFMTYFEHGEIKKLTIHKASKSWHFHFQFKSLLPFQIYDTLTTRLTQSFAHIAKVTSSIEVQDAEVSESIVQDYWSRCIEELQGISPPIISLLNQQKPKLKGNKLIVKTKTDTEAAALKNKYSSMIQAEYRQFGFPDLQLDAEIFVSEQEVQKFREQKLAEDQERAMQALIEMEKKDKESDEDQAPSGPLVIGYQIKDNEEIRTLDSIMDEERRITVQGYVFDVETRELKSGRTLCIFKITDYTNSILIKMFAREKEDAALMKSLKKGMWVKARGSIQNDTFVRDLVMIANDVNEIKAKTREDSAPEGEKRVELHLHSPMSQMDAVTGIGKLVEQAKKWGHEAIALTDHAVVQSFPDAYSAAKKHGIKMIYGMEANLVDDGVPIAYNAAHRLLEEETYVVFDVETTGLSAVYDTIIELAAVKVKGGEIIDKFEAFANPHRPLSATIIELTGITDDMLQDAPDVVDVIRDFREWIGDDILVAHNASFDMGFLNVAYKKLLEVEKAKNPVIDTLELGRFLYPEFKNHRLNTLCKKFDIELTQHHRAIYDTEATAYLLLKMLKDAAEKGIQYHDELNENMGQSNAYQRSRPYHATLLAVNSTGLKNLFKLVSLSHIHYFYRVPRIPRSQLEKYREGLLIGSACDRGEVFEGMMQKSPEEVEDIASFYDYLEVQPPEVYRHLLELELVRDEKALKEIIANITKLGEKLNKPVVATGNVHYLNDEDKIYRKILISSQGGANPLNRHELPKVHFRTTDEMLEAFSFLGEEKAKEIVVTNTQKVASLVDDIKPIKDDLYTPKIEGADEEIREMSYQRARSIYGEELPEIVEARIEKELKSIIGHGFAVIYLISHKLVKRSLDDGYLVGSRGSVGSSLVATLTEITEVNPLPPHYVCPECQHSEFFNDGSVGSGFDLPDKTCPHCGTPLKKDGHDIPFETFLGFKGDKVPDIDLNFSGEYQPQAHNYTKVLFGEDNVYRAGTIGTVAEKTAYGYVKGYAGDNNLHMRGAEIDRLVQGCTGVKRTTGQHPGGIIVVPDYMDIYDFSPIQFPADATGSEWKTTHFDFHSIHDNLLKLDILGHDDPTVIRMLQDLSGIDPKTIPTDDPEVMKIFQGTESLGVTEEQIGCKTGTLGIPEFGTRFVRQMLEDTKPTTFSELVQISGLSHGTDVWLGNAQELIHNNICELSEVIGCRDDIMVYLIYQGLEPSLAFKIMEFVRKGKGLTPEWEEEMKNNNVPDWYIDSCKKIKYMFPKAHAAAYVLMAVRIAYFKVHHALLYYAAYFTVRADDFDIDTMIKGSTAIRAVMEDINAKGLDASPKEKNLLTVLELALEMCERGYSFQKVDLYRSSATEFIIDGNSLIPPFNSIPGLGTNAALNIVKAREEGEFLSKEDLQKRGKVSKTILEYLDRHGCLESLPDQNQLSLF
How it was run: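 Primed replication of single-stranded M13Gori by a four-protein B. subtilis holoenzyme is measured at room temperature. Double-stranded product is quantified by PicoGreen fluorescence after an EDTA stop; inhibition is scaled between DMSO and EDTA controls.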

[9] = molecular target: Tumor susceptibility gene 101 protein (Homo sapiens) (UniProt Q99816); test: qHTS Validation Assay for Iinhibitors of HIV-1 Budding by Blocking the Interaction of PTAP/TSG101 (AID 485342; calls by dose curve)
Tumor susceptibility gene 101 protein (Homo sapiens), sequence (Q99816 whole entry, looked up, the tested form may be a part): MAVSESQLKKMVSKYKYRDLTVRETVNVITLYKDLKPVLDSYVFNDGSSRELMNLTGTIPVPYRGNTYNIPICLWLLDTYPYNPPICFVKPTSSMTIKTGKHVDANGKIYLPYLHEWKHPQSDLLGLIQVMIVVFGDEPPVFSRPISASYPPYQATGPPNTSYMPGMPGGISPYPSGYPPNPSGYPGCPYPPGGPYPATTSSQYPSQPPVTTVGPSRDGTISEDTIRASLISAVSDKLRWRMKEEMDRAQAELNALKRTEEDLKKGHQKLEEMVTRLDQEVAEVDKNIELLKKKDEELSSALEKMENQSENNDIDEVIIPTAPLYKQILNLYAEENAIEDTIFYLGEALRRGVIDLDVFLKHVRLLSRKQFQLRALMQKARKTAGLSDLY
How it was run: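 Fluorescence anisotropy measured PTAP-Tsg101 interaction. Final concentrations were 10 uM protein domain and 50 nM labeled peptide, equilibrated 20 min at room temperature.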

[10] = qHTS Validation Assay to Find Inhibitors of Chronic Active B-Cell Receptor Signaling (AID 485345; active = well fitted curve in the direction sought with a large enough effect in the main read-out, with a control signal flat, not every such curve was filed as active; also: potency is read from the fitted curve at half-maximal effect)
How it was run: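 TMD8 ABC-DLBCL cells stably carrying doxycycline-inducible IkappaBalpha–green luciferase fusion plus unfused red luciferase; compounds 46 uM to 3 nM, 4 h at 37C with doxycycline. Corrected green/red luminescence ratio normalized to 10 uM MG-132 and basal cell wells; curves fitted.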

[11] = molecular target: Beta-2 adrenergic receptor (Homo sapiens) (UniProt P07550); test: qHTS validation assay of beta-arrestin-biased ligands of beta2-adrenergic receptor (AID 485366)
Beta-2 adrenergic receptor (Homo sapiens), sequence (P07550 whole entry, looked up): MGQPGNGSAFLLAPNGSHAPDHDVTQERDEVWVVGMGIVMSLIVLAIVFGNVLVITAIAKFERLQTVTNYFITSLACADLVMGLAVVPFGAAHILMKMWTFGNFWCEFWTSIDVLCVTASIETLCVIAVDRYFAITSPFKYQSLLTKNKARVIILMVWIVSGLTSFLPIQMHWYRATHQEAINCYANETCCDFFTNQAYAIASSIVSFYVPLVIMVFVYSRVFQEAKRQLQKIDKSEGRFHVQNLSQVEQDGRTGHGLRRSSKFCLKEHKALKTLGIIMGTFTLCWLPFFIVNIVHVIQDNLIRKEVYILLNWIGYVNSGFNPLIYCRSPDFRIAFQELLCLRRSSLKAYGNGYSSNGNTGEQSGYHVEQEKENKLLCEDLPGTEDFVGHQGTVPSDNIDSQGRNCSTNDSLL
How it was run: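 Agonism was measured as beta-arrestin recruitment to recombinant beta2-AR, releasing tTA to drive luciferase. Cells were exposed for 18 hr at 37 degrees C to a series up to 46 microM. %Activity from corrected luminescence gave concentration-response curves.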

[12] = molecular target: ATP-dependent 6-phosphofructokinase (Trypanosoma brucei brucei) (UniProt O15648); test: qHTS Validation Assay to Find Inhibitors of T. brucei phosphofructokinase (AID 485368); also: potency is read from the fitted curve at half-maximal effect
How it was run: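 ADP-Glo luminescence, two-step: residual ATP depleted, then ADP converted to ATP for luciferase. Enzyme 1.25 nM, F6P 0.5 mM, ATP 0.1 mM, pH 8.0 TEA buffer, 45 min RT. Curves fitted and classed by quality and efficacy.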

[13] = Quantitative high throughput screen for delayed death inhibitors of the malarial parasite plastid, 96 hour incubation (AID 488745); also: nearly all actives have a fitted effect of over 70% in size; also: potency is read from the fitted curve at half-maximal effect
How it was run: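 Two-generation (96 h) exposure of luciferase-reporter P. falciparum in erythrocytes, 2% hematocrit, 0.1% parasitemia final, 37 C, 5% CO2, RPMI 1640 with 0.5% Albumax. Growth inhibition scored by reduced luminescence.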

[14] = Quantitative high throughput screen for delayed death inhibitors of the malarial parasite plastid, 48 hour incubation (AID 488752); also: nearly all actives have a fitted effect of over 65% in size; also: potency is read from the fitted curve at half-maximal effect
How it was run: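 Cultures: infected erythrocytes at final 2% hematocrit and 0.1% parasitemia in Albumax-supplemented RPMI. Parasites express integrated firefly luciferase. Incubation with compound lasts 48 h before luminescent detection of remaining reporter activity.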

[15] = molecular target: M-phase phosphoprotein 8 (Homo sapiens) (UniProt Q99549); test: qHTS Validation Assay for Inhibitors for MPP8 Chromodomain Interactions with Methylated Histone Tails (AID 488949); also: nearly all actives have a fitted effect of over 55% in size; also: potency is read from the fitted curve at half-maximal effect
M-phase phosphoprotein 8 (Homo sapiens), sequence (Q99549 whole entry, looked up): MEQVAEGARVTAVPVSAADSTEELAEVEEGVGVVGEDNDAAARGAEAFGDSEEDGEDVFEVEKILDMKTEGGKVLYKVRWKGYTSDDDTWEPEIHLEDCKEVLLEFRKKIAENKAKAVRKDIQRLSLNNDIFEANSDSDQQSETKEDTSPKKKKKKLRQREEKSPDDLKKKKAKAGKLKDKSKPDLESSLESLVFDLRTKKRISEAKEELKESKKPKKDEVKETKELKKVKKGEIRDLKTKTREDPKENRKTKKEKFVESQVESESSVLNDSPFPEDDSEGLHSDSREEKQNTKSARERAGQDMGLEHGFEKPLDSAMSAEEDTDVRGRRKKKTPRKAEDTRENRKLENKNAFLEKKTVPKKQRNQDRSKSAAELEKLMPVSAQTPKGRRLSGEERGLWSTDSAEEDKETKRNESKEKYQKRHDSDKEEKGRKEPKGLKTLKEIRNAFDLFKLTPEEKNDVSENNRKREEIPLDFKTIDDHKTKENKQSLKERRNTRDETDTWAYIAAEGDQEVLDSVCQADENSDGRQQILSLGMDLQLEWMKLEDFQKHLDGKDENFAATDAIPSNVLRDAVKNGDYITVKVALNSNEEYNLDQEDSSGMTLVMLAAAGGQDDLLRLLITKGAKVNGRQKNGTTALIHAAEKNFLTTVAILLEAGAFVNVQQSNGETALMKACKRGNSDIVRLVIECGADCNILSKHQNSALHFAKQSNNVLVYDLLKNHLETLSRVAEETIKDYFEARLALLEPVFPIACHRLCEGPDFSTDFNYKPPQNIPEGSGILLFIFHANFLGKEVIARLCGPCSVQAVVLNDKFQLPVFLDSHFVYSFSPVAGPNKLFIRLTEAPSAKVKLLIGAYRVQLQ
How it was run: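 Disruption of the preformed MPP8–trimethyl-H3K9 peptide complex (both 50 nM, 30 min, RT) is measured after 30 min compound exposure, using AlphaScreen proximity beads; aurintricarboxylic acid titration serves as plate control.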

[16] = molecular target: Thioredoxin reductase 1, cytoplasmic (Rattus norvegicus) (UniProt O89049); test: qHTS Assay for Substrates of Mammalian Selenoprotein Thioredoxin Reductase 1 (TrxR1) (AID 488772);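 also: series mostly up to about 57 µM; a drop in NADPH fluorescence below the no-compound background marks a TrxR1 substrate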
Thioredoxin reductase 1, cytoplasmic (Rattus norvegicus), sequence (O89049 whole entry, looked up): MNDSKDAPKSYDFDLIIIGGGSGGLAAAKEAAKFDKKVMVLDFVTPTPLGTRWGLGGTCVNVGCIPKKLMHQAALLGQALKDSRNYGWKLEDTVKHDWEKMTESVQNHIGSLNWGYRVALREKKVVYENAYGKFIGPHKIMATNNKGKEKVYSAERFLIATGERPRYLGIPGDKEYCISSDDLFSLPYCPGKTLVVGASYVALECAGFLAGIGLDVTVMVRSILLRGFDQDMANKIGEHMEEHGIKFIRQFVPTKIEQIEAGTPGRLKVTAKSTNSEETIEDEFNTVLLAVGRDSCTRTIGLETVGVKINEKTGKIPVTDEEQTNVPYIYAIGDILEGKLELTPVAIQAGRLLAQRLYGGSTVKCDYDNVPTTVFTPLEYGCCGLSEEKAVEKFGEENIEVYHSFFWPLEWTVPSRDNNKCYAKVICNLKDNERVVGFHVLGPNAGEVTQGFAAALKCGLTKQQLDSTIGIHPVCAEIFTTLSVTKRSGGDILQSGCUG
How it was run: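 In this dual-purpose format, potential substrates are identified from the first fluorescence read after selenite addition, not from the 8-minute delta. Rat enzyme is preincubated with NADPH and then with compound at ~22 deg C.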

[17] = molecular target: Thioredoxin reductase 1, cytoplasmic (Rattus norvegicus) (UniProt O89049); test: qHTS Assay for Inhibitors of Mammalian Selenoprotein Thioredoxin Reductase 1 (TrxR1) (AID 488773); conditions: Potency: inhibition;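 also: drop in NADPH fluorescence over an 8 min run after selenite addition; series mostly up to about 57 µM; nearly all actives have a fitted effect of over 40% in size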
How it was run: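 Inhibition is scored from the loss of NADPH fluorescence between first and last reads of an 8-min kinetic run. Selenite (400 uM) was the substrate, added after 15 min compound preincubation at room temperature.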

[18] = molecular target: Flap endonuclease 1 (Homo sapiens) (UniProt P39748); test: qHTS Validation Assay for the Inhibitors of Human Flap endonuclease 1 (FEN1) (AID 488816); also: potency is read from the fitted curve at half-maximal effect
Flap endonuclease 1 (Homo sapiens), sequence (P39748 whole entry, looked up): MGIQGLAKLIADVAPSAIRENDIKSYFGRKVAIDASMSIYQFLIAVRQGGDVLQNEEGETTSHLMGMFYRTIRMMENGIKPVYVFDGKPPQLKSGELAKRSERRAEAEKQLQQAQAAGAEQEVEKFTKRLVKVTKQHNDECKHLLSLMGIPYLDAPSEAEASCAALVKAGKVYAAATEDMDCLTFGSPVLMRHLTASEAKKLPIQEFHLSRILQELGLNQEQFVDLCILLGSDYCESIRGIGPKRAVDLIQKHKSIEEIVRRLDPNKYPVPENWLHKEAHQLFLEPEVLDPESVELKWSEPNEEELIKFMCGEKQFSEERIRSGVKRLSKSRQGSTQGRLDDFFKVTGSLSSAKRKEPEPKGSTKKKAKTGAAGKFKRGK
How it was run: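 Enzyme reagent 10 nM; cpds pinned; 15 min RT preinc.; substrate 50 nM final; reads t=0 and 15 min; no-enzyme buffer wells as neg. control; normalized data, 4-parameter Hill fit.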

[19] = molecular target: Endonuclease 4 (Escherichia coli (strain K12)) (UniProt P0A6C1); test: Counterscreen for APE1 Inhibitors: qHTS Assay for Inhibitors of Endonuclease IV (AID 2565)
How it was run: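 Read-out: fluorescence rise (ex 525/em 598 nm) from incision of a TAMRA/BHQ-2 double-stranded THF abasic-site substrate (50 nM), measured kinetically; third-minus-first read difference gave reaction progress. Enzyme 2 nM.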

Measured: Potency

CCN(CCCl)Cc1ccccc1Br
inactive: [1] | [2] | [3] | [4] | [5] | [6] | [7] | [8] | [9] | [10] | [11] | [12] | [13] | [14] | [15]

C[C@]12Cc3cn4c(nc3C=C1CCC1C2CC[C@@]2(C)[C@H]1CC[C@@]2(O)C#N)nc1ccccc14 (some centres not stated)
active: [6] 12.6 µM | [10] 13 µM | [14] 3.7 µM
inactive: [1] | [2] | [3] | [4] | [5] | [7] | [8] | [9] | [11] | [16] | [17] | [18] | [15]

c1ccc2c(c1)[I+]c1ccccc1-2
active: [3] 0.0585 µM | [5] 0.251 µM | [13] 0.131 µM | [14] 0.147 µM
inactive: [19] | [7] | [8] | [9] | [11] | [12] | [16]

CN(N=O)c1ccc(O)c(O)c1
inactive: [1] | [2] | [3] | [4] | [5] | [6] | [9] | [10] | [11] | [13] | [14] | [16]
active: [7] 4.14 µM | [8] 23.8 µM | [18] 2.67 µM | [15] 2.51 µM and 2.38 µM

Cc1[nH]c2ccc(O)cc2c1CCN
inactive: [1] | [2] | [3] | [4] | [5] | [7] | [8] | [9] | [10] | [11] | [12] | [14] | [16] | [17] | [15]

NCC(O)c1cc(O)c(O)cc1F (configuration not stated)
inactive: [1] | [2] | [3] | [4] | [5] | [7] | [8] | [9] | [10] | [11] | [14]
active: [12] 4.78 µM

C[N+](C)(C)CC#CCOC(=O)Nc1cccc(Cl)c1
inactive: [1] | [2] | [3] | [4] | [5] | [7] | [8] | [9] | [10] | [11] | [12] | [18] | [15]

NCCCP(=O)(O)O
inactive: [1] | [2] | [3] | [4] | [5] | [6] | [7] | [8] | [9] | [10] | [11] | [12] | [13] | [14] | [16] | [17] | [15]

N[C@@H](CCl)C(=O)O
inactive: [1] | [2] | [3] | [4] | [5] | [6] | [7] | [8] | [9] | [10] | [11] | [12] | [14] | [16] | [17] | [18] | [15]
